According to the supplement of paper PMC7556523:
Unmarked numbers belong to inactive results.

Experiments:
[1] = tested on: Sporothrix brasiliensis CBS 133006; experiment: growth inhibition relative to untreated control; higher = more growth inhibition (more antifungal activity), active = 80 or more; extreme values may be limits of the assay; details: 1 µM; 48 h
How it was run: (§1)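 Each value is the percent growth inhibition compared with cells left untreated. Reference isolates were grown as yeast-form cells in brain heart infusion broth with 2% glucose for 7 days at 36°C, then exposed at 1 x 10^5 CFU/ml to library compounds at a final 1 μM for 48 h at 35°C in 5% CO2. Growth was inspected visually under an inverted light microscope and quantified by spectrophotometric readings, with runs in quadruplicate.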

[2] = tested on: Sporothrix schenckii ATCC 32286; experiment: as above; details: 1 µM; 48 h
How it was run: as §1

Row | SMILES | growth inhibition [1] | growth inhibition [2]
1 | COc1cc(C2=NCCN2)ccc1-n1cc(-c2cccc(C3=NCCN3)c2)nn1 | 18.5% | 5.5%
2 | CCNC(=O)C(C)Nc1nc(-c2cccnc2)nc2sc(C)c(C)c12 (stereo not drawn) | 2.25% | 16%
3 | Cc1cc(OCC(=O)NCc2ccccc2)c2cc(Br)ccc2n1 | 10% | 4%
4 | Cc1ccc(C(=O)Nc2ccc(S(=O)(=O)O)c3cc(S(=O)(=O)O)cc(S(=O)(=O)O)c23)cc1NC(=O)c1cccc(NC(=O)Nc2cccc(C(=O)Nc3cc(C(=O)Nc4ccc(S(=O)(=O)O)c5cc(S(=O)(=O)O)cc(S(=O)(=O)O)c45)ccc3C)c2)c1 | 28% | 19%
5 | O=C(NCCN1CCCC1)c1cc(NCCN2CCOCC2)nc2ccc(Cl)cc12 | 4.5% | 0%
6 | Cc1noc(C)c1C(=O)N1CCCC(c2[nH]c3c(C)cccc3c2-c2ccncc2)C1 (stereo not drawn) | 7.5% | 14%
7 | CN1CCN(c2cc(-c3ccc(F)cc3)nc(-c3ccncc3)n2)CC1 | 7% | 12.2%
8 | CCC(C)NC(=O)c1ccc(NC(=O)C2(c3ccccc3)CCCC2)cc1 (stereo not drawn) | 5.5% | 4.25%
9 | COc1cccc(-n2nnnc2S(C)(=O)=O)c1 | 0% | 22.8%
10 | c1coc(CNc2nc(N3CCCCC3)nc3ccccc23)c1 | 4.25% | 13.5%
11 | Cc1cc(NC(=O)c2ccc(S(=O)(=O)N(Cc3ccccc3)C(C)C)cc2)no1 | 18.2% | 2.75%
12 | Nc1ncnc2c1ncn2[C@@H]1O[C@H](COS(=O)(=O)NC(=O)c2ccccc2O)[C@@H](O)[C@H]1O | 5.25% | 9%
13 | CC(C)c1ncc(-c2ccncc2)c([C@H]2CC[C@H](CNC(=O)c3cccnc3)CC2)n1 | 4.5% | 8.25%
14 | COC(=O)Nc1nc2cc(C(=O)c3ccccc3)ccc2[nH]1 | 3.75% | 16%
15 | Nc1ccc2ncnc(Nc3ccc(OCc4cccc(F)c4)c(Cl)c3)c2c1 | 12.8% | 8.25%
16 | CS(=O)(=O)c1ccc(C(=O)N(CC2CCCO2)c2nc3ccccc3s2)cc1[N+](=O)[O-] (stereo not drawn) | 27.2% | 19%
17 | O=C1[C@@H](Oc2ccccc2)[C@@H](c2ccc(Cl)cc2)N1CCn1cnc2c(NCc3ccccc3)ncnc21 | 14% | 17.8%

Row | SMILES | growth inhibition [1] | growth inhibition [2]
18 | c1csc(-c2cnc3sc(NCC4CCOCC4)nn23)c1 | 19.8% | 8.75%
19 | Cc1noc(C)c1COc1cccc(C(=O)N=c2[nH]cccc2C)c1 | 0% | 8.25%
20 | CCCCCCCCCCCCCCCCOP(=O)([O-])OCC[N+](C)(C)C | 24.8% | 0%
21 | CCOc1ccc(OCC(=O)Nc2cc(C)cc(C)c2)cc1 | 12.2% | 18%
22 | CC(C)(C)n1nc(-c2ccccc2)c2c(N)ncnc21 | 0% | 9%
23 | Cn1c(=O)c2c(S(C)(=O)=O)snc2n(C)c1=O | 9% | 13.2%
24 | COc1ccc(N(CCc2cccc(C)n2)C(C)=O)cc1 | 0% | 1.25%
25 | Clc1ccc(Cl)c(CO[C@H]2CCCC[C@@H]2n2ccnc2)c1 | 18% | 5.5%
26 | FC(F)(F)c1cc(NCCc2ccccc2)nc(-c2ccccn2)n1 | 10% | 9.75%
27 | COc1ccc(-c2nnc3ccc(-c4cccc(C(C)C)c4)cn23)cc1OC | 17% | 16.8%
28 | O=C(NCCc1ccn(-c2ccccc2)n1)C1CCCCC1 | 11.5% | 6.25%
29 | NC(=O)c1cc(Br)ccc1OCCOc1ccccc1 | 23.5% | 1.25%
30 | COc1ccc(C2=NN(C3CCCCCC3)C(=O)[C@@H]3CC=CC[C@H]23)cc1OCCCCOc1ccc(-c2nnn[nH]2)cc1 | 2.5% | 9.5%
31 | COc1cccc(-n2nnnc2S(=O)(=O)Cc2ccccc2)c1 | 19% | 6%
32 | COc1ccccc1C(C)NCC(=O)Nc1cc(C(F)(F)F)ccc1Cl (stereo not drawn) | 9.75% | 0%
33 | O=C(NCc1ccco1)N1CCN(Cc2ccc(Cl)s2)CC1 | 0% | 0.25%
34 | O=C(c1[nH]nc2c1CCCC2)N1CCN(Cc2ccc3c(c2)OCO3)CC1 | 9.75% | 16.2%
